BAZ2B block: blocks human BAZ2B | AlphaScreen BAZ2B-H3K14Ac peptide displacement | Potency, µM (top dose mostly 114 µM), usual class: inhibitors | 360,000 compounds, 4.4% hits; further: nearly all actives have a fitted effect of over 60% in size
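Complex of BAZ2B and biotin-H3K14Ac (50 nM apiece) forms over 30 min at RT, then faces library compounds up to 110 uM for another 30 min; AlphaScreen beads added, 20 min dark incubation, luminescence read.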
G9a inh: G9a (human) methyltransferase inhibition | G9a H3K9 monomethylation, AlphaScreen, 2 h | Potency, µM (titrated, usually from 102 µM), most hits filed as inhibitors | 350,000 compounds, 8.8% hits | AID 504332; further: nearly all actives have a fitted effect of over 75% in size
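Step 1: enzyme (final 20 nM) with compound, 15 min RT. Step 2: substrate peptide 500 nM and SAM 20 uM, 2 h RT. Step 3: anti-H3K9me1 antibody and AlphaScreen beads, 10 min, then plate read.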
HP1b binding inh: inhibitors of HP1-beta chromodomain binding to methylated histone tails; 390,000 compounds, 0.56% hits; AID 540317; Potency, µM (highest dose often 114 µM), hits mostly inhibitors; P83916; AlphaScreen HP1-beta / biotin-H3K9me3 peptide binding; further: nearly all actives have a fitted effect of over 70% in size
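AlphaScreen: HP1-beta (50 nM) preformed 30 min with biotin-H3(1-18)K9me3 peptide (50 nM) in PBS pH 7.4, 0.01% Tween-20. Compound added for 30 min at RT, then streptavidin donor/nickel chelate acceptor beads (10 ug/mL) for 30 min.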
JMJD2A Tudor: blocks the human JMJD2A Tudor domain | O75164 | AlphaScreen JMJD2A-Tudor / H3K4me3 peptide binding | Potency, µM (series often up to 114 µM), most hits filed as inhibitors | 390,000 compounds, 4.4% hits | AID 504339; further: nearly all actives have a fitted effect of over 50% in size
GLS inh: inhibitors of human glutaminase (GLS); O94925; GLS enzymatic activity, qHTS titration; Potency, µM (doses to about 45.5 µM), actives largely listed as inhibitors; 410,000 compounds, 0.21% hits
Target sequence (O94925 whole entry, looked up): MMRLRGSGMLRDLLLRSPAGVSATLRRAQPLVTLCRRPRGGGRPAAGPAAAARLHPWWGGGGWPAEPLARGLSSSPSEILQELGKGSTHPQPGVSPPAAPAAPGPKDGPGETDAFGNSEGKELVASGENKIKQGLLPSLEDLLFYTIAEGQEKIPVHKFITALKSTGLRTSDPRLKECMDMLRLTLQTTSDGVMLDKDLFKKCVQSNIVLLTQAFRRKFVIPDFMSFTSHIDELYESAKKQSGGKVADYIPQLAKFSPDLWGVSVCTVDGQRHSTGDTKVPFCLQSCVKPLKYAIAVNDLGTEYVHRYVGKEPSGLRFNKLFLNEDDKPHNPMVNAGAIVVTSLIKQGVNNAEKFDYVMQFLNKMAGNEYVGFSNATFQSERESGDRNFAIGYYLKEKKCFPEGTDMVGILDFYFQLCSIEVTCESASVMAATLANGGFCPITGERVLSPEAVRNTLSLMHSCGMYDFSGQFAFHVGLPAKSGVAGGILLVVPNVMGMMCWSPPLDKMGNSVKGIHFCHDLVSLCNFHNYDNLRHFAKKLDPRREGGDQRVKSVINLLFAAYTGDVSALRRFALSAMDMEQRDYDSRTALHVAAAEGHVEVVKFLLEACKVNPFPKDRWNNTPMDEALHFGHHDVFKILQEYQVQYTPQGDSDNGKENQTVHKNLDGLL
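Glutamate formation by hKGA was monitored fluorometrically using coupled glutamate oxidase, HRP and Amplex Red. Substrate was added as 1 mM L-glutamine solution; incubation was 30 min at RT after an initial read.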
Numbers stand for hits; 0 = inactive; ? = inconclusive; - = no result given; [ ] = remark or other dose. Hits are enriched below; roughly 10% of the tested compounds scored in any of these assays. The call rests on the fitted dose curve; in most records, active means well fitted curve in the direction sought with a large enough effect; inconclusive means small, poorly fitted or top-dose-only effect, or another doubt; inactive means no such curve, though single readings can be large; an effect the other way counts as inactive or inconclusive.

SMILES	BAZ2B block	G9a inh	HP1b binding inh	JMJD2A Tudor	GLS inh
O=C(CNc1ccc(Br)cc1)c1ccc(Br)s1	?	39.8µM	0	0	0
Cn1nnc(NC(=O)c2cccs2)n1	0	0	0	0	0
C/C(=N\NC(=S)Nc1cccc(C)c1)c1ccco1	0	-	?	?	0
O=C(NCc1ccccn1)Nc1cc(Cl)ccc1Cl	0	0	0	0	0
CCOC(=O)c1c(Nc2ccccc2)nnc(-c2ccccc2)c1-c1ccccc1	0	0	0	0	0
COc1ccc(C(=O)CSc2nnc(-c3cccs3)n2-c2ccccc2)cc1	0	?	0	0	0
Brc1ccc(-c2cnnc(N3CCCC3)n2)cc1	0	71µM	0	0	0
CCc1nc2c(OCc3ccc(Cl)cc3Cl)cccn2c1N(C)C(=O)CC(C)C	-	-	-	-	0
O=S1(=O)Nc2c(ccc3cccnc23)-c2ccccc21	6.31µM	0	0	5.62µM	0
O=C(Nc1ccccc1C(=O)OCc1cc(=O)n2c3c(sc2n1)CCCC3)c1cccc(Cl)c1	0	0	0	0	0
O=c1c(O[C@@H]2O[C@H](CO)[C@H](O)[C@H](O)[C@H]2O)c(-c2ccc(O)c(O)c2)oc2cc(O)cc(O)c12	?	13µM	-	-	-
CC(C)(C)C(=O)OCOP(=O)(COCCn1cnc2c(N)ncnc21)OCOC(=O)C(C)(C)C	-	6.3µM	-	-	0
CO/N=C(\C(=O)N[C@@H]1C(=O)N2C(C(=O)[O-])=C(C[N+]3(C)CCCC3)CS[C@@H]12)c1csc(N)n1	-	0[12.7 µM]	-	-	0
CCOc1cc(/C=C(/C#N)c2nc3ccccc3[nH]2)ccc1OCc1ccc(C(=O)O)o1	?	71µM	0	0	?
N#C/C(=C/c1ccccc1)C(=O)NCc1ccccc1	0	0	0	0	0
CCOc1ccccc1-c1noc(CCCC(=O)Nc2cccc(C(F)(F)F)c2)n1	0	0	0	0	0
COCCN=C1NN=C(c2ccc(C)c([N+](=O)[O-])c2)CS1	0	10µM	0	?	0
CC1CN(S(=O)(=O)c2ccc(C(=O)Nc3nnc(-c4ccccn4)o3)cc2)CC(C)O1 (stereo unspecified)	-	0	0	89.1µM	0
O=[N+]([O-])c1cccc2ccc(/C=C/c3cccc(Br)c3)nc12	?	?	0	?	0
COc1ccc(N=C2NN=C(c3ccc4c(c3)OCCO4)CS2)cc1	?	44.7µM	?	?	0
COc1ccc(OCCCn2c(CCNC(=O)C3CCCCC3)nc3ccccc32)cc1	-	-	0	0	-
C=CCNC(=S)N/N=C/c1cn(C)c2ccccc12	0	-	?	56.2µM	?
COc1ccc(CCN(Cc2cc3cc(C)ccc3[nH]c2=O)C(C)=O)cc1OC	0	-	0	0	0
COc1ccc(Oc2cc(Cl)nc(N)n2)cc1	0	50µM	0	0	0
O=C1c2ccccc2C(=O)c2c1cccc2N1CCOCC1	16µM	-	40µM	35µM	0
SMILES	BAZ2B block	G9a inh	HP1b binding inh	JMJD2A Tudor	GLS inh
CCN(CC(=O)Nc1cc(Cl)ccc1C)C(=O)CCS(=O)(=O)c1ccc(C)cc1	0	50µM	0	0	0
CCOC(=O)c1ccc(-n2c(N)c(C(=O)NCc3ccco3)sc2=S)cc1	39.8µM	?	15.8µM	25.1µM	0
CSc1ccc(CNC(=O)c2ccccc2NC(=O)c2nsc3ccccc23)cc1	0	0	0	0	0
C=CCN1C(=O)CSc2ccc(C(=O)NCc3ccco3)cc21	0	40µM	0	0	0
COc1ccc(-n2nc(C(=O)NCCc3ccc(OC)c(OC)c3)c3c4ccccc4n(C)c3c2=O)cc1	-	0	0	0	0
CCOc1cccc(NC(=O)/C(C#N)=C\c2cccnc2)c1	?	70.8µM	0	0	?
O=C(C1CCC1)N1CCc2cc(S(=O)(=O)NCCc3ccccc3)ccc21	-	0	0	0	0
COC(=O)c1sc(N2C(=O)C(=O)/C(=C(/O)c3ccc(C)cc3)C2c2ccco2)nc1C (stereo unspecified)	0	?	0	63µM	0
CCOc1cc(C2c3c(oc4ccccc4c3=O)C(=O)N2Cc2ccc3c(c2)OCO3)ccc1O (stereo unspecified)	0	0	0	0	0
Cc1nc2sc(C(c3ccco3)N3CCN(c4ccccc4)CC3)c(O)n2n1 (stereo unspecified)	0	45µM	0	0	0
CC(=O)c1c(C)[nH]c(C(=O)OCC(=O)C(C)(C)C)c1C	?	0[2.33 µM]	0	0	0
C=CCN1c2ccccc2Sc2cnccc21	-	-	-	-	0
CCOc1ccccc1NC1c2ccccc2C(=O)N1c1cccnc1 (stereo unspecified)	0	79µM	0	0	0
COc1cc(/C=C/C(=O)Nc2nnc(CC(C)(C)C)s2)cc(OC)c1OC	0	2.24µM	?	?	0
O=C(c1cc2ccccc2oc1=O)N(Cc1cccs1)Cc1cccs1	0	0	0	28µM	0
C[N+]1(CC(O)COCC2COc3ccccc3O2)CCOCC1 (stereo unspecified)	0	35µM	0	0	0
COC(=O)CCC(=O)OC1(C)C(=O)C2=CN(C3CCCC3)C(c3ccc(OC)cc3)=CC2=C(Br)C1=O (stereo unspecified)	44.7µM	0[12.7 µM]	?	56.2µM	0
COc1nccnc1NS(=O)(=O)c1ccc(N=Cc2c(C)[nH]n(-c3ccc(C)c(C)c3)c2=O)cc1	?	45µM	0	?	0
N#C/C(=N\Nc1ccc(S(=O)(=O)N2CCOCC2)cc1)C(N)=S	?	0.562µM	?	?	?
Cc1onc(-c2ccccc2Cl)c1C(=O)O/N=C(\N)c1ccc([N+](=O)[O-])o1	?	35µM	0	?	0
Cc1cc(C(=O)C(C)OC(=O)c2ccc(NC(=O)CC#N)cc2)c(C)n1-c1ccccc1 (stereo unspecified)	?	0[2.33 µM]	0	?	0
COc1ccc(C2CC(=O)c3cc(-c4nc(-c5cccc([N+](=O)[O-])c5)cs4)c(=O)n(-c4cccc(C)c4)c3C2)cc1 (stereo unspecified)	0	16µM	0	0	0
COc1ccc(N(Cc2cc3cccc(C)c3[nH]c2=O)C(=O)c2cccc(Cl)c2)cc1	?	0	0	?	0
O=C(Nc1cccc2ccccc12)N1CC=C(c2ccccc2)CC1	0	44.7µM	0	0	0
Cn1c(=O)[nH]c(=O)c2c1[nH]c(=S)n2CCCc1ccccc1	25.1µM	-	10µM	3.16µM	?
O=CC(=Cc1ccccc1)c1ccccc1	-	-	-	-	0
O=C1NC[C@@H](c2ccccc2)OC(=O)[C@@H](Cc2ccc(F)cc2)CC/C=C/C[C@@H]1CC(=O)N(CCO)Cc1ccccc1	-	-	0	0	0
Cc1ccc(C(=O)Nc2nnc(S(=O)(=O)N3CCc4ccccc43)s2)cc1	0	0	0	0	0
CC1SC(=S)N(c2ccc(N(C)C)cc2)C1=O (stereo unspecified)	?	45µM	0	?	0
COc1cc(S(=O)(=O)NCc2ccccn2)ccc1Cl	0	0	0	31.6µM	?

From PubChem BioAssay
